Giardia killer = kills Giardia lamblia; activity change, % at 7.66 µM, hits read low; 0.15% of 340,000 active; AID 540267; Giardia lamblia trophozoite viability; in the data active = activity change below about -80%; inconclusive = between about -30% and that limit;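 also: parasites exposed to compound for two days anaerobically before the ATP read; % is scaled to controls: 0 for no effect and ±100 for the full control effect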
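Media and compound were dispensed first, then trophozoites at 100 cells/well; plates sat 48 hrs at 37 deg C without oxygen before ATP luminescence reagent was added and read after 15-30 min at room temperature.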
RXFP1 antagonist = RXFP1 (human) relaxin receptor antagonism | HEK293-RXFP1, relaxin-stimulated cAMP HTRF, 30 min; stronger effect = lower value | activity change, negative = inhibition, % at 57.5 µM | 0.59% of 350,000 active | AID 1259400 | Q9HBX9;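 active = activity change of -60% or lower, but not beyond a set lower limit; inconclusive = change between -60% and -40%, or beyond the set limit; inactive = change above -40%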; also: % is scaled to controls: 0 for no effect and ±100 for the full control effect
Target sequence (Q9HBX9 whole entry, looked up): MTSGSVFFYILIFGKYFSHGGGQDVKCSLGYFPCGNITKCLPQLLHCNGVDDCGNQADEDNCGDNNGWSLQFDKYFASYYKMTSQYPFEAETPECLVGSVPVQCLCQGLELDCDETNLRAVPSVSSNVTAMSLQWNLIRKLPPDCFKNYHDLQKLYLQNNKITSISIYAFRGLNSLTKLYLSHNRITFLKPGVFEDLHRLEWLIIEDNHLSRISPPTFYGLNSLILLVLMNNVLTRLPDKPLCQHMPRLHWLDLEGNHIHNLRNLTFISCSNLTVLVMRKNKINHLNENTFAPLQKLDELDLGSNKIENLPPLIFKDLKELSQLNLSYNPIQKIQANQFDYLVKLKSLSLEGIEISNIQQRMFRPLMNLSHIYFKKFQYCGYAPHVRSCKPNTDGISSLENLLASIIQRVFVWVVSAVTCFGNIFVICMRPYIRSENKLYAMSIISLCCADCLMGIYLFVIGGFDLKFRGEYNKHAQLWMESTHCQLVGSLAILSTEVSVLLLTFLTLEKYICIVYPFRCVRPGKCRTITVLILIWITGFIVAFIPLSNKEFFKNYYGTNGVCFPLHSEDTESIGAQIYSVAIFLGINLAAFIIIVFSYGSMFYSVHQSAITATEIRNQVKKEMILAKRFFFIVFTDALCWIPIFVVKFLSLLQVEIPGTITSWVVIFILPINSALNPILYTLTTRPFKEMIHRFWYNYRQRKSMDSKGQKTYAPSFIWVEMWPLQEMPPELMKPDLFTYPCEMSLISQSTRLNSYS
NPSR antagonist = blocks cAMP signaling of the human neuropeptide S receptor | Q6W5P4 | CHO-NPSR cells, cAMP TR-FRET, antagonist mode | Potency, µM (series often up to 38.3 µM), for inactives: at the top dose activity change, negative = inhibition, actives largely listed as inhibitors | 1% of 220,000 active; also: potency is read from the fitted curve at half-maximal effect; % is scaled to controls: 0 for no effect and ±100 for the full control effect; nearly all actives have a fitted effect of over 50% in size
IL-2 act = activators of IL-2 | activation, % (series mostly up to about 46 µM) | IL-2 activation reporter assay, cell-based qHTS; stimulated with anti-CD3/CD4/CD28 beads; in transgenic mouse T cells | 0.065% of 360,000 active; in the data active = activation above about 50%; inconclusive = mostly about 30% to 49%; also: 0% is about no effect
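Readout: EGFP and DsRed signals by fluorescent plate cytometry. Unstimulated transgenic mouse T cells received compound 60 min before antibody-bead stimulation, then incubated 18 h at 37 degrees C.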
BRCA1 expr up = activators of BRCA1 expression | 1.1% of 380,000 active | AID 624202 | Potency, µM (top dose mostly 46.1 µM), for the others: at the top dose activation, hits mostly activators | MCF7-BRCA1-FFLuc reporter, luminescence, 48 h; response scale: scaled: vehicle 0%, 10 µM genistein 100%; also: potency is read from the fitted curve at half-maximal effect; nearly all actives have a fitted effect of over 80% in size
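MCF7-BRCA1-FFLuc, 2000 cells/well; 2 h attach, 37 °C/5% CO2; compound 48 h; luciferase substrate 15 min; luminescence end-point. Norm. to genistein 10 microM max activation and DMSO; concentration-response curves fitted.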
RXFP1 agonist = RXFP1 (human) receptor agonism; HEK293T-RXFP1 cAMP TR-FRET, 30 min; response scale: percent of porcine relaxin response, buffer zero; Potency, µM (series often up to 57.5 µM), for inactives: at the top dose activation, most hits filed as activators; 0.3% of 370,000 active; also: potency is read from the fitted curve at half-maximal effect; % is scaled to controls: 0 for no effect and ±100 for the full control effect; nearly all actives have a fitted effect of over 60% in size
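Agonist response is measured as cAMP accumulation in an RXFP1-transfected HEK293T line under PDE4 inhibition. Values are scaled between buffer-only and 29 nM porcine relaxin, and EC50s come from standard Hill equation fits.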
Active calls of the source: *; i = inactive; ? = inconclusive; . = not tested or not shown; [ ] = another dose, or the depositor's remark. Shown are actives, neighbours in structure and some others; about 1.9% of the full set was active somewhere. Unless noted, calls follow the shape of the dose curve; as a rule, active = well fitted curve in the direction sought with a large enough effect; inconclusive = small, poorly fitted or top-dose-only effect, or another doubt; inactive = no such curve, though single readings can be large; an effect the other way counts as inactive or inconclusive.

SMILES	Giardia killer	RXFP1 antagonist	NPSR antagonist	IL-2 act	BRCA1 expr up	RXFP1 agonist
Cc1ccc(O)c(-c2n[nH]c3c2C(c2ccc(F)cc2)N(Cc2ccco2)C3=O)c1 (configuration not stated)	.	-63.9*	.	.	.	-0.5%
C(=C\c1ccccc1)/C=N/N1CCN(c2ccccn2)CC1	1.5	-12.0	?	-0.4	?	-0.5%
Cc1ccc(/C=C2/SC(=S)N(c3ccc(S(=O)(=O)Nc4nccs4)cc3)C2=O)cc1	-8.7	-66.5*	-35.7%	-1.8	-12.1%	22.5%
CC(C)(C)c1ccc(-c2nnc(NC(=O)c3ccccc3)s2)cc1	0.1	-8.8	-11.9%[46.1 µM]	-2.4	3.16µM*	?
CN(C)c1ccc(/C=C/C(=O)c2ccccc2O)cc1	3.9	-3.9	-37.6%	-4.5	3.16µM*	1.2%
Cc1occc1C(=O)NC1CCCCCCC1	6.3	-3.7	13.3%	-4.2	14.1µM*	3.3%
CCCC(=O)Nc1cc(C)c(NC(=O)c2ccco2)cn1	5.0	-10.6	.	-0.2	8.6%	-0.2%
Cc1ccc2c(c1)c1ccc3c(c1n2C)C(=O)C=CC3=O	8.7	-31.6	7.94µM*	-0.7	-91.2%	0.8%
CCOc1ccc(NS(=O)(=O)c2ccc3[nH]c4c(c3c2)CCCCC4)cc1	.	?	.	.	.	-3.2%
COc1cc(NC(=S)Nc2ccc3c(c2)OCCO3)cc(OC)c1OC	2.8	2.5	7.8%	-2.5	58.4%	0.7%
C/C=C/c1ccc(OCC(=O)OCc2csc(Nc3ccc(C)cc3)n2)c(OC)c1	0.4	-9.6	6.1%	-0.7	11.2µM*	-0.3%
CCC(=O)Nc1cccc(-c2cc3ccccc3oc2=O)c1	-23.7	9.3	-45.8%	0.0	10µM*	3.7%
CCN1CCCC1CNC(=O)c1ccc2c(c1)N(Cc1ccccc1F)C(=O)c1ccccc1S2(=O)=O (configuration not stated)	-3.9	-100.2*	.	-3.3	2.9%	-1.2%
Cc1ccc(S(=O)(=O)N(C(=O)c2ccco2)c2cc3sc(=O)oc3c3ccccc23)cc1	-0.6	-78.5*	-10.0%	-0.6	-36.2%	4.1%
Cc1[nH]c2ccccc2c1N=Nc1cccc(C(=O)O)c1	10.2	10.6	-38.3%	0.8	3.16µM*	0.7%
COc1ccc(CCNC(=O)Cc2c(C)c3c(cc(C)c4c(C)coc43)oc2=O)cc1OC	.	4.7	.	.	.	0.8%
Cc1ccc(N=C2NC(=O)/C(=C/c3cccn3C)S2)cc1	-15.8	-19.3	?	-0.6	3.55µM*	0.0%
Cc1ccc(C(=O)Nc2ncc([N+](=O)[O-])s2)cc1	-86.5*	-14.7	.	-0.5	?	0.8%
CN(C)c1cccc(C(=O)NC2CCCCCC2)c1	-23.1	-2.9	-13.5%[46.1 µM]	-1.1	10µM*	0.2%
CC1CCCN(c2ccc(C(=O)NCc3cccs3)cn2)C1 (configuration not stated)	2.5	-6.6	-20.0%[46.1 µM]	-0.2	10µM*	-0.3%
CC(NCC(O)COc1ccc2ccccc2c1)c1ccccc1 (configuration not stated)	-21.4	-87.4*	.	-0.5	0.7%	-0.2%
CC(=O)Nc1c(C)nn(-c2ccccc2)c1N1CCC(C(=O)Nc2cccc(C(F)(F)F)c2)CC1	.	-10.0	.	.	.	1.2%
O=C(Cc1nc2ccccc2[nH]c1=O)c1ccccc1	-9.2	-6.4	-36.7%	?	5.62µM*	-1.2%
CN(Cc1ccccc1)c1nc2c(S(=O)(=O)c3cccc(Cl)c3)nnn2c2ccsc12	.	-11.8	.	.	.	-0.6%
COc1ccccc1NC(=O)Cn1cnc2sc(C(=O)Nc3cc(OC)c(OC)c(OC)c3)c(C)c2c1=O	37.4	10.3	.	-1.3	-52.4%	-0.5%
SMILES	Giardia killer	RXFP1 antagonist	NPSR antagonist	IL-2 act	BRCA1 expr up	RXFP1 agonist
Cc1ccc(NC(=O)Nc2cccc(F)c2)nc1	18.2	-7.6	.	0.4	3.16µM*	0.2%
Cc1ccc(/C(N)=N/OC(=O)c2ccc(F)cc2)cc1	2.1	-0.3	-17.0%[46.1 µM]	-1.9	10µM*	1.3%
Cn1cccc1C(=O)C(=O)Nc1ccccc1	-20.8	-3.5	-4.5%[46.1 µM]	0.3	7.08µM*	0.4%
O=C(NNC(=O)c1cc(-c2ccccc2)nc2ccccc12)Nc1cccc(Cl)c1	-27.6	-23.7	?	-1.1	-66.8%	1.3%
COC(=O)N/N=C/c1ccc([N+](=O)[O-])s1	?	-1.7	-11.9%	-0.5	-63.6%	4.0%
Cc1ccc(CSc2nnc(-c3ccc(NC(=O)CCc4ccccc4)cc3)n2C)cc1	.	.	.	.	23.5%	.
COc1ccc(C(=O)/C=C(\C)Nc2ccc3c(c2)OCO3)cc1	0.4	-5.2	-10.0%[46.1 µM]	-0.5	?	0.8%
O=C(O)Cc1cccc(-c2cc(CCCCCCc3ccc(O[C@H]4O[C@H](CO)[C@@H](O)[C@H](O)[C@@H]4O)c(-c4cccc(CC(=O)O)c4)c3)ccc2O[C@H]2O[C@H](CO)[C@@H](O)[C@H](O)[C@@H]2O)c1	.	5.6	.	.	.	.
CCOC(=O)c1ccc(NC(=O)CN(c2ccc(C)cc2)S(=O)(=O)c2ccc(OC)cc2)cc1	.	-9.8	.	.	.	-6.7%
CN(C)C(=O)CNc1ccn2nc(-c3cccc(Cl)c3)cc2n1	.	.	.	0.0	5.01µM*	.
C(=Nc1cccnc1)c1ccc2ccccc2n1	.	.	.	.	-4.8%	.
Cc1cccc(N=C2NC(=O)/C(=C\c3cccs3)S2)c1	-1.4	-28.1	-12.1%	-0.1	17.2%	0.4%
COc1ccc(N2CCN(CCCNC(=O)c3cnn(-c4ccc(F)cc4)c3-n3cccc3)CC2)cc1	.	.	.	.	-13.7%	0.0%
O=C(COC(=O)C1CCN(S(=O)(=O)c2ccc(Cl)c(C(F)(F)F)c2)CC1)NCc1ccco1	-12.2	-16.3	.	-4.0	-6.0%	-0.4%
COC(=O)c1ccc(COc2ccc(C)cc2[N+](=O)[O-])o1	13.8	-4.8	-0.9%	-0.3	5.62µM*	-0.4%
Oc1cc(O)c(/C=C/c2ccnc3ccccc23)c(O)c1	.	.	.	.	9.0%	.
Cn1c(Nc2ccc(F)cc2)nc2ccccc21	-2.4	2.8	.	-2.3	32.3%	-1.6%
COc1cc(-c2nnn(CC(=O)Nc3ccc(OC(F)(F)F)cc3)n2)cc(OC)c1OC	.	-17.2	.	.	.	-0.2%
CCOc1ccc(C(C(=O)NCC2CCCO2)N(C(=O)c2snc(C(N)=O)c2N)c2cccc(F)c2)cc1 (configuration not stated)	22.6	-90.5*	.	-0.3	-37.3%	-0.1%
O=C(NC(=S)NCC1COc2ccccc2O1)c1ccccc1 (configuration not stated)	13.8	4.0	-4.2%	-0.6	-0.7%	1.4%
CC(=O)Nc1ccn(C2OC(C(COC(C)=O)NC(=O)C(COCc3ccccc3)NC(=O)OC(C)(C)C)C(OC(C)=O)C2OC(C)=O)c(=O)n1 (configuration not stated)	-5.1	.	.	.	.	.
O=C(OCc1ccccc1)c1ccc(NCc2cc(O)ccc2O)cc1	-4.8	-35.9	.	-0.7	-92.5%	.
Cc1cc(/C=N/NC(N)=S)c(C)n1-c1ccc(Cl)c(Cl)c1	9.0	-105.0*	-42.4%	-3.8	-61.3%	3.0%

Bioassay records as filed in PubChem.
